# Laboratory results reported in the supplement of paper PMC10849652.
# Of roughly 8,800 targets only a part is listed; those with a hit were picked by preference. About 0.5% of all pairs of compound and target were hits. A number with no mark means an inactive call.
# Tests used:
# Experiment in all cases: log2 fold change, soluble protein after heating vs DMSO (PISA); higher = thermal stabilisation; K562 lysate, 10 uM; active = over 0.2 and 3.5 SD of the protein, either way, in both replicates (recomputed)
# ibrutinib = compound: C=CC(=O)N1CCC[C@@H](n2nc(-c3ccc(Oc4ccccc4)cc3)c3c(N)ncnc32)C1 [ibrutinib]
# Outline: (§1)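 A 30 min treatment with 10 μM compound was applied to crude K562 extract at 1 mg/mL protein in PBS pH 7.4 with 1 mM MgCl2. Heating for 3 min spanned 48°C-58°C, after which aliquots were pooled, adjusted to 0.5% NP-40 at 4°C and spun at 21,000xg for 90 min. TMTpro 16plex LC-MS/MS of the supernatant, with channel sums equalised, gave values recorded as log-two fold change in thermal stability against solvent controls, from duplicates.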
# [1] = compound: CC(=O)c1cnc2ccc(-c3cc(Cl)c(O)c(Cl)c3)nc2c1N[C@H]1CC[C@H](CN(C)C)CC1
# Outline: as §1
# ralimetinib = compound: CC(C)(C)Cn1c(N)nc2ccc(-c3[nH]c(C(C)(C)C)nc3-c3ccc(F)cc3)nc21 [ralimetinib]
# Outline: as §1
# [2] = compound: CC(C)(O)CC(=O)NCCn1ccc2ncnc(Nc3ccc(Oc4cccc(C(F)(F)F)c4)c(Cl)c3)c21
# Outline: as §1
# [3] = compound: CC(C)C1=C2N=C(C=C(N2N=C1)NCC3=CC=CC=C3)NCCCCCCN
# Outline: as §1
# [4] = compound: CC1=C(C(CC(=O)N1)C2=CC=C(C=C2)C(F)(F)F)C(=O)NC3=C(C=C4C(=C3)C=NN4)F
# Outline: as §1
# [5] = compound: CC1=C(C2=C(C=C1)C(=O)C3=CC=CC=C3N2CCCN)C
# Outline: as §1
# [6] = compound: CC1=C(C=C(C=C1)NC(=O)C2=CC(=CC=C2)C(C)(C)C#N)NC3=CC4=C(C=C3)N=CN(C4=O)C
# Outline: as §1
# [7] = compound: CC1=C(C=C(C=C1)NC(=O)C2=CC(=CC=C2)N(C)C)NC(=O)C3=CC=C(C=C3)O
# Outline: as §1
# [8] = compound: CC1=CC=C(C=C1)SC2=C3C=C(SC3=CN=C2)C(=O)N
# Outline: as §1
# UniProt P14635, sequence (P14635 whole entry, looked up): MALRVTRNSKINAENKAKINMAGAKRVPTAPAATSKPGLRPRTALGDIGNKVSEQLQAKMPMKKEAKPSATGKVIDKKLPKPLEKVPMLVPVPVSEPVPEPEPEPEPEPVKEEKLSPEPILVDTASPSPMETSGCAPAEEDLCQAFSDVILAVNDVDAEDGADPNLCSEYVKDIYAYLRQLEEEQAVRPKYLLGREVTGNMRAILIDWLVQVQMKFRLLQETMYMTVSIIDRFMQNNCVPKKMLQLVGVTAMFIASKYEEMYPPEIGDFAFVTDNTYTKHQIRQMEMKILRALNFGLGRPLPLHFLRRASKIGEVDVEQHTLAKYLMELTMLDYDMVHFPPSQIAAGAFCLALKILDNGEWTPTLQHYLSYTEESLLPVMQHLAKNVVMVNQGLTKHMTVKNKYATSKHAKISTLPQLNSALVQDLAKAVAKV
# UniProt Q96SN8, sequence (Q96SN8 whole entry, looked up): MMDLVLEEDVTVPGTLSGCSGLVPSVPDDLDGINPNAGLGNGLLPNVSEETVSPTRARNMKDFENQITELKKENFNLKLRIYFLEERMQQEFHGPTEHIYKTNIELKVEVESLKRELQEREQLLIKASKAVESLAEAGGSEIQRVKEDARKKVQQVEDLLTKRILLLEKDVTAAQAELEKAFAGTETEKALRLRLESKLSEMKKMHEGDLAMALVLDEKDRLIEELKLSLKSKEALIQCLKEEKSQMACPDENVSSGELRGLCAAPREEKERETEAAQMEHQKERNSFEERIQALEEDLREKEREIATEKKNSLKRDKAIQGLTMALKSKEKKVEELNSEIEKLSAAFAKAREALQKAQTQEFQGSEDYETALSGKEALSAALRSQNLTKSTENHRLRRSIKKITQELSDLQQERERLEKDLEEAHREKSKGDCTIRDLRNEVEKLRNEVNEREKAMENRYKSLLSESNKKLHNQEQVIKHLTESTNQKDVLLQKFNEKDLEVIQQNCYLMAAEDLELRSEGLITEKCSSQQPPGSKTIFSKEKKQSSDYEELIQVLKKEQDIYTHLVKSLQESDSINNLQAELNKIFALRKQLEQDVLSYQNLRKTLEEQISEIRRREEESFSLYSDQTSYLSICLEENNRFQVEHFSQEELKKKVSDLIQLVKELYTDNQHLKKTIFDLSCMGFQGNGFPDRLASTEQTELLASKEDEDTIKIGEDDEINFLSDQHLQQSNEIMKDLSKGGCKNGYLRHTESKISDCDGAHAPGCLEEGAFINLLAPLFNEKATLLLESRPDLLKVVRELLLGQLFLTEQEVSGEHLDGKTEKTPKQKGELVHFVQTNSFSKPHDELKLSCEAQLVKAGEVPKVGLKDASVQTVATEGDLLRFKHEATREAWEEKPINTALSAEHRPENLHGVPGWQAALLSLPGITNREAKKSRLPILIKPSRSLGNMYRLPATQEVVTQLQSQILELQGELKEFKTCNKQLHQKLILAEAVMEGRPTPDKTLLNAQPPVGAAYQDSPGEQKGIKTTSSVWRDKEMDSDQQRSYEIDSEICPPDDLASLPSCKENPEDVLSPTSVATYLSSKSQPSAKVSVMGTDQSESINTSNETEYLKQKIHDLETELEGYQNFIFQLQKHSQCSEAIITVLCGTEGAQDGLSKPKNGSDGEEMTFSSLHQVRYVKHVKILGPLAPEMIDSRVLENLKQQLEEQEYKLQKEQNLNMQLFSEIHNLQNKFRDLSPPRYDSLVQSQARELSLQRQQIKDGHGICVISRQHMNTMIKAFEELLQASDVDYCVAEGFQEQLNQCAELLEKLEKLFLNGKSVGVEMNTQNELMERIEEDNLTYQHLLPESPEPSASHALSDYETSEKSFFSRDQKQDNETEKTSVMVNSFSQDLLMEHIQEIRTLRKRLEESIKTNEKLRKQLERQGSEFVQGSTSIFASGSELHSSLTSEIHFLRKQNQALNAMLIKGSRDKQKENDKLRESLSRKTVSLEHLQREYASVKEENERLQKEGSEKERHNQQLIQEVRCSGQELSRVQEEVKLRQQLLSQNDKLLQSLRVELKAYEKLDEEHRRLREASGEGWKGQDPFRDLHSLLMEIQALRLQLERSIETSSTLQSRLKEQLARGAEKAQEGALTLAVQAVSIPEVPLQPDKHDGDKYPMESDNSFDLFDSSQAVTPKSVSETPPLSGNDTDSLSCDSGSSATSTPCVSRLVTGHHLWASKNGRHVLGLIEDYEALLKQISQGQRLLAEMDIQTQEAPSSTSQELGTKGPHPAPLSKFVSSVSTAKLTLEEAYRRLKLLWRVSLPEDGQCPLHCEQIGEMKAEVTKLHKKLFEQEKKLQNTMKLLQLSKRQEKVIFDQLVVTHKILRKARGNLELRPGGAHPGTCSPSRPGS
# UniProt Q99700, sequence (Q99700 whole entry, looked up): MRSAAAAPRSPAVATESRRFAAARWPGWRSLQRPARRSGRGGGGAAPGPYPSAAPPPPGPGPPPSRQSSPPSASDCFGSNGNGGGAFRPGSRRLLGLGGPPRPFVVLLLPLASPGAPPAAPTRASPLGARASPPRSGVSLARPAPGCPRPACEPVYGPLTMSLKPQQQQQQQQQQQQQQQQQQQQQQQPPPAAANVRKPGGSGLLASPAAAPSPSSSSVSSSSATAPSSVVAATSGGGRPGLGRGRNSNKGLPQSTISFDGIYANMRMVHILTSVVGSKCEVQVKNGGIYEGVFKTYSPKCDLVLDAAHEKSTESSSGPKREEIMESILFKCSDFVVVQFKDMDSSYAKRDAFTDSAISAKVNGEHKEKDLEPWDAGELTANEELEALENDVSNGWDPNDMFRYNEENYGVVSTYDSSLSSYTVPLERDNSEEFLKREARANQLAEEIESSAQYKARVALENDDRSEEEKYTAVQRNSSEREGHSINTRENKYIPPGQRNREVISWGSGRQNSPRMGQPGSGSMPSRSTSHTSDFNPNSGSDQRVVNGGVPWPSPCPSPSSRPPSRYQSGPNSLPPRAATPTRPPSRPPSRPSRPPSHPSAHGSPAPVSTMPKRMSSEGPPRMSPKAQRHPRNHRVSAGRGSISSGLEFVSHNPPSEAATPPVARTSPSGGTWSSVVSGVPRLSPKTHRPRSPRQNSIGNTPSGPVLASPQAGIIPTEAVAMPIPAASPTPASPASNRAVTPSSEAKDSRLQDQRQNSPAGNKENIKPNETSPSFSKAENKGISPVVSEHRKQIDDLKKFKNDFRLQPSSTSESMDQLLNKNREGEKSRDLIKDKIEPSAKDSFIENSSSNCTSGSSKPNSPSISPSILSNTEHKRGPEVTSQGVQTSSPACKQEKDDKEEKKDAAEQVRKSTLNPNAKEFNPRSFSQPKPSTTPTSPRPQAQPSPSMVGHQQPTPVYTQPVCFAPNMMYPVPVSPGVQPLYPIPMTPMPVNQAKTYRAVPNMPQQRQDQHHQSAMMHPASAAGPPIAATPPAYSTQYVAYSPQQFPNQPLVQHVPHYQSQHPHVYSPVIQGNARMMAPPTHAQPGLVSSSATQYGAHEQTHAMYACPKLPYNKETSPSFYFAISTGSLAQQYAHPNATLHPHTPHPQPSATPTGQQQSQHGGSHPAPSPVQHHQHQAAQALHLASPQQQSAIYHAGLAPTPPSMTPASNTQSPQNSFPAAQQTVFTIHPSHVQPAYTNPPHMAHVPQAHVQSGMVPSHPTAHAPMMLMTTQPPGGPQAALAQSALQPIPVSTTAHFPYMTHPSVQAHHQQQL
# UniProt O43709, sequence (O43709 whole entry, looked up): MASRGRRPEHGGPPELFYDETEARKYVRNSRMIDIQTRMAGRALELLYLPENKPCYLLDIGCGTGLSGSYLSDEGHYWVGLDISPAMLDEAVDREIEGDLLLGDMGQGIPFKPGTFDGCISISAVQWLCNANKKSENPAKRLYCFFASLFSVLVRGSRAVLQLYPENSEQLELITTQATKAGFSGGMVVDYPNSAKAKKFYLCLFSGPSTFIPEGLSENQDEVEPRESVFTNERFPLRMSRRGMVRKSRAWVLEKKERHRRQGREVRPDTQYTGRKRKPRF
# UniProt O00311, sequence (O00311 whole entry, looked up): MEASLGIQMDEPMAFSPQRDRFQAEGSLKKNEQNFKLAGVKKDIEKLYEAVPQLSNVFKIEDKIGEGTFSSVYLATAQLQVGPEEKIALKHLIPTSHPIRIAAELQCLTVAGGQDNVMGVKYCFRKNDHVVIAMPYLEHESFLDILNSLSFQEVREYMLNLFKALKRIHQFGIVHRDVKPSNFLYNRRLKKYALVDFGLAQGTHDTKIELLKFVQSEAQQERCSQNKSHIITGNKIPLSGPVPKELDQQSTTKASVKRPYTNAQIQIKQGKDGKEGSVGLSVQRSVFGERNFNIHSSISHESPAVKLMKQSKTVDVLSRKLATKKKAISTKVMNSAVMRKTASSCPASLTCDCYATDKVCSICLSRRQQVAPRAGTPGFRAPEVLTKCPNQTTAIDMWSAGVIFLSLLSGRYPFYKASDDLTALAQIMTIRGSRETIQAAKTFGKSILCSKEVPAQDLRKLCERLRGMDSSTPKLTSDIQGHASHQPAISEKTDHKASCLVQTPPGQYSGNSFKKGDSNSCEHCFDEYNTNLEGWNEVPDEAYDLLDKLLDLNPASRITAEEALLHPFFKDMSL
# UniProt P30307, sequence (P30307 whole entry, looked up): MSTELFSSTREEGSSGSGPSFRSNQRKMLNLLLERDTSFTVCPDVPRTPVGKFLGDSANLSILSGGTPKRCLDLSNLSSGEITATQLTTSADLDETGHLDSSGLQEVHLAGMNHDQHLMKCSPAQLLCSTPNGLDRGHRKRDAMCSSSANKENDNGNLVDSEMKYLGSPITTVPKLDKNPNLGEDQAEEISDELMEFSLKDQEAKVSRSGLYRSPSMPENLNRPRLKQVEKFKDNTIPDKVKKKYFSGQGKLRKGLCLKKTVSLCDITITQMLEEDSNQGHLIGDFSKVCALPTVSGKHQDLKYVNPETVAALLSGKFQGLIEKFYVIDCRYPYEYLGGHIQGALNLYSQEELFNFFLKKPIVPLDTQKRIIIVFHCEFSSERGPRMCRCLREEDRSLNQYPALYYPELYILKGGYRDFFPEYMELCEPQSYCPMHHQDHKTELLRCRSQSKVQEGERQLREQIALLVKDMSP
Target,log2 fold change (ibrutinib),log2 fold change [1],log2 fold change (ralimetinib),log2 fold change [2],log2 fold change [3],log2 fold change [4],log2 fold change [5],log2 fold change [6],log2 fold change [7],log2 fold change [8]
CDK11A (UniProt Q9UQ88),0.022,0.414 (active),0.003,0.056,-0.036,-0.03,-0.022,0.002,0.025,-0.014
ATAD3B (UniProt Q5T9A4),-0.054,0.018,-0.027,-0.069,-0.012,-0.026,-0.028,-0.03,0.045,0.015
BUD23 isoform 3 (UniProt O43709),-0.017,-0.007,0.089,-0.002,-0.064,-0.004,0.119,-0.056,-0.023,-0.001
CALB2 (UniProt P22676),0.085,0.016,0,-0.083,-0.093,-0.025,-0.116,0.028,-0.039,-0.014
CAMK1 (UniProt Q14012),0.017,0.009,0.004,-0.144,-0.017,-0.034,-0.003,0.016,-0.027,0.008
CDK5RAP2 (UniProt Q96SN8),-0.022,0.268 (active),-0.006,0.01,-0.019,-0.001,-0.044,-0.007,0.003,0.067
BRD2 isoform 2 (UniProt P25440),0.074,-0.041,-0.056,0.021,0.26,-0.025,0.008,0.056,0.049,0.105
CHD1L (UniProt Q86WJ1),-0.032,0.03,0.024,-0.011,-0.001,0.008,-0.043,0.029,0.061,0.019
C12orf45 (UniProt Q8N5I9),0.027,0.003,0.005,0.014,0.033,-0.021,-0.02,-0.018,0.02,-0.043
CCNB1 (UniProt P14635),-0.01,0.503 (active),0.009,-0.045,-0.012,-0.005,0.003,0.044,-0.002,0
CHD5 (UniProt Q8TDI0),-0.063,0.015,0,0.005,-0.011,0.026,-0.026,-0.005,0.029,0.01
ATAD1 (UniProt Q8NBU5),0,0.008,0.245,-0.059,0.016,-0.165,-0.059,-0.003,-0.01,0.03
CDC25C (UniProt P30307),0.006,0.01,0.013,0.091,-0.027,0.026,0.059,-0.022,-0.004,-0.019
CDC7 (UniProt O00311),0.04,0.09,0.014,0.028,0.047,0.066,-0.011,0.05,-0.002,-0.07
CCNK isoform 4 (UniProt O75909),0.09,0.007,0.042,-0.01,0.012,0.015,-0.017,0.024,-0.037,-0.007
CCNB2 (UniProt O95067),-0.062,0.358 (active),0.028,-0.028,0.023,-0.011,0.017,0.022,0.037,-0.079
CELF2 isoform 3 (UniProt O95319),-0.016,0.062,-0.019,-0.015,0.001,0.025,0.01,-0.413 (active),0.018,0.014
CELF1 isoform 4 (UniProt Q92879),0.027,-0.027,0.034,-0.004,0.033,0.072,0.016,-0.331 (active),0,0.025
CAMKK2 (UniProt Q96RR4),0.052,0.231 (active),0.035,-0.005,0.019,-0.011,-0.005,-0.031,0.005,0.014
CES2 isoform 4 (UniProt O00748),0.431 (active),-0.048,-0.031,0.057,-0.004,0.202,-0.128,0.079,-0.019,-0.025
CBX1 (UniProt P83916),-0.002,0.021,-0.006,-0.023,-0.039,-0.033,-0.024,0.007,-0.003,-0.046
CHCHD4 isoform 2 (UniProt Q8N4Q1),0.076,-0.041,0.034,-0.091,-0.015,0.076,0.002,0.039,0,0.013
BORCS5 (UniProt Q969J3),0.088,-0.02,-0.033,0.012,0.033,0.153,-0.012,0.021,0.034,-0.001
CARNMT1 (UniProt Q8N4J0),-0.014,-0.003,-0.007,-0.056,-0.041,0.004,-0.014,0.082,-0.043,-0.006
ATXN2 (UniProt Q99700),-0.007,-0.011,-0.002,0,0.016,0.013,-0.022,-0.02,0.041,-0.021
CHCHD2 (UniProt Q9Y6H1),-0.122,-0.005,-0.068,0.035,0.02,0.112,0.023,-0.172,-0.046,0.069
CBFA2T3 (UniProt O75081),0.005,0.016,0.019,-0.005,-0.013,-0.001,0.003,-0.016,0.022,-0.005
C3 (UniProt P01024),-0.047,-0.011,-0.077,-0.032,0.865,0.243,-0.004,0.01,0.026,0.001
CAPNS1 (UniProt P04632),0.076,0.002,0.035,-0.007,-0.015,0.006,0.053,0,-0.025,0.01
C15orf41 (UniProt Q9Y2V0),-0.028,-0.013,-0.018,-0.029,0.063,0.006,0.045,0.023,0.13,-0.106
